Experimental data from PubChem BioAssay (NCI).
About 83,000 compounds went through this panel and 20% of them were active in at least one assay; those are over-represented in the sample as a whole.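 Negative percent growth values reflect cell death: -40 means 40% of the cells present at the start died, and -100 means all died.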 Values without a mark were called inactive. Calls of active or inactive are those of the source. How the source made its calls: active means growth percent below 10; inactive means the rest.

Legend:
Experiment in all cases: NCI-60 one-dose screen, 48 h (100 = growth as untreated, 0 = no growth, -100 = all killed)
Conditions in all cases: 10 µM unless noted
[1] = system: SR leukemia
[2] = system: RPMI-8226 leukemia
[3] = system: OVCAR-8 ovarian
[4] = system: OVCAR-5 ovarian
[5] = system: OVCAR-4 ovarian
[6] = system: SK-OV-3 ovarian
[7] = system: IGROV1 ovarian
[8] = system: OVCAR-3 ovarian
[9] = system: HS 578T breast
[10] = system: NCI/ADR-RES ovarian
[11] = system: T-47D breast
[12] = system: MDA-MB-435 melanoma
[13] = system: SW-620 colon
[14] = system: MCF7 breast
[15] = system: HCT-116 colon
[16] = system: HCC-2998 colon
[17] = system: KM12 colon
[18] = system: BT-549 breast

SMILES	growth [1]	growth [2]	growth [3]	growth [4]	growth [5]	growth [6]	growth [7]	growth [8]	growth [9] [%]	growth [10]	growth [11]	growth [12]	growth [13] [%]	growth [14]	growth [15]	growth [16]	growth [17]	growth [18]
COC(=O)[C@H]1[C@H](OC)[C@@H](OC(=O)/C=C/c2ccncc2)CC2CN3CCc4c([nH]c5cc(OC)ccc45)[C@@H]3C[C@@H]21 (some centres undefined)	78.3%	57.4%	81%	106%	60.8%	89.1%	85.2%	89.8%	77.5	81.8%	36.8%	77.9%	74	55.9%	61.1%	122%	93.6%	
COc1cc(C2C=C(C)N=C3SC(C)=NN32)cc(OC)c1OC (centres undefined)	96.3%	108%	104%	95.9%	104%	92.5%	101%	106%	114	101%	92.3%	112%	112	91.6%	106%	107%	102%	
N#Cc1ccc(NC(=O)c2ccc3cccnc3c2O)cc1	25.6%	23.4%	16%	60.6%	16.5%	19.8%	21.3%	26%	53.8	8.81% (active)		26.2%	23.1	15.8%	20.3%	44.6%	25.7%	27.7%
COc1cc(/C=C2\CCCC3=C2N=C2SC(C)=NN2C3c2cc(OC)c(OC)c(OC)c2)cc(OC)c1OC (centres undefined)	4.78% (active)	-25.6% (active)	4.84% (active)	67.3%	54.3%	60.3%	24.4%	21.2%	25	8.69% (active)	37.6%	-63.9% (active)	10.3	12.5%	-71.6% (active)	55.4%	-37.8% (active)	
CCCCNc1nnc(-c2cc(-c3cc4ccccc4o3)nn2-c2ccccc2)o1	76.5%	77.9%	88%	105%	86.7%	99.4%	63.9%	66%	93.1	87.5%	76.7%	101%	103	73.8%	89.4%		103%	96.7%
Clc1ccc(-c2nc(-c3ccco3)cn3ccnc23)cc1	63.4%	52.9%	49.8%	87.9%	41.3%	-14.7% (active)	40.7%	50.7%	74	70.1%	40.2%	78.6%	72.7	27.2%		58.2%	48.7%	84.5%
Cc1ccc(C2=NN(c3ccc(S(N)(=O)=O)cc3)C(c3cn(-c4ccccc4)nc3-c3ccccc3)C2)cc1 (centres undefined)	11.7%	39.7%	86.3%	115%	105%	93.4%	88.5%	56.1%	96.6	90.6%	83.7%	62.7%	86.5	55.9%	83.9%	118%	41.1%	
O=C1CCCCC=C1C[N+](=O)[O-]	2.57% (active)	60.6%	86.8%	104%	94.9%	99.1%	91.6%	61%	107	101%	70.3%	92.9%	39.6	84.4%	62.5%		105%	97.2%
CCN(C(=O)c1cc2ccccc2[nH]1)[C@H]1CCC[C@@H](NCc2ccc(OC)cc2)C1	69.2%	86%	100%	85.5%	83.3%	96.6%	85.4%	89.6%	89.3	88.4%	82.7%	93.1%	91.2	84%	92.1%		90.4%	102%
CCCCCCCCCCCCOB(OCCCCCCCCCCCC)OCCCCCCCCCCCC	89.8%	95.8%	101%	110%	121%	-1.64% (active)	107%	74.3%	107	97.6%		114%	117	97.5%	123%	91.6%	102%	96.7%
CCN1C(=O)N(CC)C2Nn3c(s/c(=C\c4cccc(F)c4)c3=O)=NC21 (centres undefined)	36.2%	90.7%	77.4%	86.8%	67.5%	102%	84.8%	43%	75.5	30.6%		5.47% (active)	57.4	54.7%	45.4%	98.7%	49.1%	80.4%
Cc1ccc(S(=O)(=O)OCC(=O)Nc2ccc(C(=O)O)c(O)c2)cc1	45.7%	92%	97.7%	102%	86.9%	127%	-17.7% (active)	118%	118	88%		114%	105	105%	96.2%		110%	89.2%
CC/C=C\C[C@H]1C/C=C2/C(=O)C(Cl)=C[C@@H]2C/C=C\CCCC(=O)O1	-2.48% (active)	-14.1% (active)	3.57% (active)	-25% (active)	-37.8% (active)	-6.42% (active)	-41.7% (active)	-96.1% (active)	17.6	6.27% (active)	-16.1% (active)	-74.8% (active)		-40.4% (active)	-81% (active)	-80.2% (active)	-74.3% (active)	-75% (active)
N#CC1=C(N)n2nc(-c3ccncc3)nc2NC1c1cccc2ccccc12 (centres undefined)	80.3%	74.9%	92.7%	100%	80.4%	98.2%	91.2%	97.4%	80.5	91.9%	66.2%	88.1%		80.5%	87.9%	105%	97.6%	90.1%
Nc1c(C(=O)Nc2cccc([N+](=O)[O-])c2)sc2nc3c(cc12)C(O)CCC3 (centres undefined)	21%	52%	82.3%	78.7%	80.2%	46.3%	52.5%	33.1%	71.8	47.8%		-22.9% (active)	37.9	15.2%	24.1%	87.6%	33.4%	58.1%
NC(=O)NC(=O)/C=C/C(=O)OCCCl	96.8%	93.3%	90.7%	96.9%	107%	105%	109%	106%		109%	69%	101%	102	92.2%	104%	99.8%	110%	106%
Cc1sc(N=Nc2ccc(N(C)C)cc2)[n+]([O-])c1C	98.2%	106%	101%	107%	94.2%	104%	93.4%	96%	96.3		95.4%	101%	99.3	79.9%	112%	112%	91.7%	94.3%
Clc1nc(Cl)c2ncn(C/C=C/Cn3cnc4c(Cl)nc(Cl)nc43)c2n1	-14.2% (active)	-17.3% (active)	7.73% (active)	112%	94.6%	103%	17.7%	60.5%	46.3	99%		98.3%	45	38.3%	33.3%		78.7%	-33.3% (active)
